Assay results from PubChem BioAssay (EPA / NIEHS).
The source made the active and inactive calls. Rule for the calls: active = hit-call score of the fitted dose curve at least 0.9, where 1 is the maximum; inactive = score below 0.9.

Assays:
[1] = read-out: Interleukin-1 alpha (IL1a), IL1A (gene 3552); experiment: BSK_KF3CT_IL1a: BioMAP Diversity Plus: KF3CT Assay for Interleukin-1 alpha (IL1a) Biomarker Activity (AID 2283070); conditions: primary human keratinocytes with fibroblasts; actives raise or lower the signal
Outline: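 Human keratinocyte plus foreskin fibroblast primary co-culture, sampled 24 h after chemical dosing. IL-1a measured by ELISA; responses fitted bidirectionally against DMSO baseline (negative control), so gain or loss of signal both count.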

[2] = read-out: TIMP metallopeptidase inhibitor 2 (TIMP2), TIMP2 (gene 7077); experiment: BSK_KF3CT_TIMP2: BioMAP Diversity Plus: KF3CT Assay for TIMP metallopeptidase inhibitor 2 (TIMP2) Biomarker Activity (AID 2283071); conditions: primary human keratinocytes with fibroblasts; actives raise or lower the signal
Outline: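 Cells: human keratinocytes co-cultured with foreskin fibroblasts. Treat with chemical, 24 h. Measure TIMP-2 by ELISA; fit curves bidirectionally vs DMSO baseline.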

[3] = read-out: C-C motif chemokine 2 (Homo sapiens) (UniProt P13500); experiment: BSK_KF3CT_MCP1: BioMAP Diversity Plus: KF3CT Assay for Monocyte Chemoattractant Protein 1 (MCP1/CCL2) Biomarker Activity (AID 2283073); conditions: primary human keratinocytes with fibroblasts; actives raise or lower the signal
Outline: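 ELISA read-out of MCP-1, 24 h post-dose, in primary human skin keratinocytes co-cultured with fibroblasts. Parallel SRB staining monitors cytotoxicity; changes fitted both directions relative to DMSO.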

[4] = read-out: Matrix Metallopeptidase 9 (MMP9), MMP9 (gene 4318); experiment: BSK_KF3CT_MMP9: BioMAP Diversity Plus: KF3CT Assay for Matrix Metallopeptidase 9 (MMP9) Biomarker Activity (AID 2283074); conditions: primary human keratinocytes with fibroblasts; actives raise or lower the signal
Outline: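 Keratinocyte plus foreskin fibroblast human primary skin co-culture was dosed with chemical and MMP-9 was quantified by ELISA 24 h later. Bidirectional curve fitting used DMSO as negative control and activity baseline.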

[5] = read-out: urokinase plasminogen activator (uPA), PLAU (gene 5328); experiment: BSK_KF3CT_uPA: BioMAP Diversity Plus: KF3CT Assay for urokinase plasminogen activator (uPA) Biomarker Activity (AID 2283075); conditions: primary human keratinocytes with fibroblasts; actives raise or lower the signal
Outline: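 Human keratinocyte plus foreskin fibroblast primary co-culture exposed to chemical for 24 h. uPA levels were quantified by ELISA, and activity was fitted bidirectionally against a DMSO negative-control baseline.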

CD40, CD40 (gene 958) [6] = experiment: BSK_LPS_CD40: BioMAP Diversity Plus: LPS Assay for CD40 Biomarker Activity (AID 2283076); conditions: primary human HUVEC with PBMC; actives raise or lower the signal
Outline: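 In the LPS system of human endothelial cells with peripheral blood mononuclear cells, CD40 levels were read by ELISA 24 h post-treatment. Signal changes in either direction were fitted against the DMSO baseline, with parallel SRB protein staining.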

[7] = read-out: Interleukin-8 (IL8), CXCL8 (gene 3576); experiment: BSK_LPS_IL8: BioMAP Diversity Plus: LPS Assay for Interleukin-8 (IL8) Biomarker Activity (AID 2283078); conditions: primary human HUVEC with PBMC; actives raise or lower the signal
Outline: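 ELISA read-out of IL-8 after 24 h chemical treatment of LPS-activated endothelial/PBMC human primary co-cultures. Changes either up or down relative to DMSO; overt cytotoxicity checked by sulforhodamine B staining in parallel wells.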

[8] = BSK_LPS_SRB: Viability Assessment in the BioMAP Diversity Plus: LPS Assay (AID 2283079); conditions: primary human HUVEC with PBMC;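 note: total protein by sulforhodamine B absorbance as a cytotoxicity measure; measured one day after compound addition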
Outline: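 SRB viability endpoint: cells fixed with 10% TCA, stained with 0.1% SRB, read at 560 nm, 24 h post-dose. HUVEC/PBMC co-culture; signal change in either direction scored relative to DMSO.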

[9] = BSK_LPS_PGE2: BioMAP Diversity Plus: LPS Assay for Prostaglandin E2 (PGE2) Biomarker Activity (AID 2283082); conditions: primary human HUVEC with PBMC; actives raise or lower the signal
Outline: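 LPS-activated HUVEC/PBMC co-culture; cmpd dosed, 24 h; PGE2 by ELISA; bidirectional fit vs DMSO; SRB (0.1%, TCA-fixed, 560 nm) in parallel plates for overt cytotox.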

[10] = read-out: Macrophage colony-stimulating factor (MCSF), CSF1 (gene 1435); experiment: BSK_LPS_MCSF: BioMAP Diversity Plus: LPS Assay for Macrophage colony-stimulating factor (MCSF) Biomarker Activity (AID 2283083); conditions: primary human HUVEC with PBMC; actives raise or lower the signal
Outline: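 Bidirectional fitting against DMSO was applied to M-CSF levels read by ELISA at 24 h post-dose. The system pairs human umbilical vein endothelium with peripheral blood mononuclear cells; parallel SRB staining tracked cytotoxicity.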

[11] = read-out: Tissue Factor, F3 (gene 2152); experiment: BSK_LPS_TissueFactor: BioMAP Diversity Plus: LPS Assay for Tissue Factor Biomarker Activity (AID 2283084); conditions: primary human HUVEC with PBMC; actives raise or lower the signal
Outline: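 Compound was added to an endothelial cell/PBMC co-culture, and after 24 h tissue factor (CD142) was read by ELISA. Gain or loss of signal was fitted against a DMSO baseline, and parallel SRB staining (560 nm) tracked overt cytotoxicity.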

[12] = read-out: Tumor necrosis factor (Homo sapiens) (UniProt P01375); experiment: BSK_LPS_TNFa: BioMAP Diversity Plus: LPS Assay for Tumour Necrosis Factor alpha (TNFa) Biomarker Activity (AID 2283085); conditions: primary human HUVEC with PBMC; actives raise or lower the signal
Outline: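 Read-out is ELISA of TNFa in primary human endothelial cell–PBMC co-cultures at 24 h after compound. Activity in either direction was fitted against DMSO.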

[13] = read-out: Vascular cell adhesion molecule 1 (VCAM1), VCAM1 (gene 7412); experiment: BSK_LPS_VCAM1: BioMAP Diversity Plus: LPS Assay for Vascular cell adhesion molecule 1 (VCAM1) Biomarker Activity (AID 2283086); conditions: primary human HUVEC with PBMC; actives raise or lower the signal
Outline: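 HUVEC + PBMC co-culture, LPS system; compound 24 h; VCAM-1 by ELISA; bidirectional fit vs DMSO control; parallel SRB (0.1%, TCA-fixed, 560 nm) for cytotoxicity.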

CD38, CD38 (gene 952) = experiment: BSK_SAg_CD38: BioMAP Diversity Plus: SAg Assay for CD38 Biomarker Activity (AID 2283087); conditions: primary human HUVEC with PBMC; actives raise or lower the signal
Outline: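 Human HUVEC plus PBMC co-culture stimulated with superantigen; CD38 measured by ELISA 24 h after chemical dosing. Fluorescence read-out, bidirectional fit against DMSO; cytotoxicity tracked in parallel by SRB and Alamar Blue.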

CD40, CD40 (gene 958) [14] = experiment: BSK_SAg_CD40: BioMAP Diversity Plus: SAg Assay for CD40 Biomarker Activity (AID 2283088); conditions: primary human HUVEC with PBMC; actives raise or lower the signal
Outline: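 CD40 is measured by fluorescence ELISA in an endothelial/PBMC primary human co-culture at 24 h post-dose. Fitting is bidirectional, DMSO baseline. Parallel SRB staining (560 nm) flags cytotoxicity.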

CD69, CD69 (gene 969) = experiment: BSK_SAg_CD69: BioMAP Diversity Plus: SAg Assay for CD69 Biomarker Activity (AID 2283089); conditions: primary human HUVEC with PBMC; actives raise or lower the signal
Outline: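 ELISA, fluorescence read-out: CD69 on human umbilical vein endothelial cell + PBMC co-culture, 24 h post-dosing. Gain or loss of signal fitted bidirectionally against DMSO baseline.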

[15] = read-out: Interleukin-1 alpha (IL1a), IL1A (gene 3552); experiment: BSK_LPS_IL1a: BioMAP Diversity Plus: LPS Assay for Interleukin-1 alpha (IL1a) Biomarker Activity (AID 2283080); conditions: primary human HUVEC with PBMC; actives raise or lower the signal
Outline: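 Readout is IL-1a level by ELISA, 24 h post-dose, fitted as gain or loss relative to DMSO. System: LPS-activated human primary co-culture of vascular endothelium and peripheral blood mononuclear cells, with parallel SRB total-protein cytotoxicity.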

[16] = read-out: Monocyte Chemoattractant Protein-1 (MCP1), CCL2 (gene 6347); experiment: BSK_LPS_MCP1: BioMAP Diversity Plus: LPS Assay for Monocyte Chemoattractant Protein-1 (MCP1) Biomarker Activity (AID 2283081); conditions: primary human HUVEC with PBMC; actives raise or lower the signal
Outline: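 Secreted MCP-1 read by ELISA at 24 h post-dosing in an LPS-activated co-culture of endothelial cells with peripheral blood mononuclear cells. Fits run in both directions, DMSO as baseline; parallel SRB staining tracks overt cytotoxicity.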

[17] = read-out: Transforming growth factor beta 1 (TGFb1), TGFB1 (gene 7040); experiment: BSK_KF3CT_TGFb1: BioMAP Diversity Plus: KF3CT Assay for Transforming growth factor beta 1 (TGFb1) Biomarker Activity (AID 2283072); conditions: primary human keratinocytes with fibroblasts; actives raise or lower the signal
Outline: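 Primary human skin cells (keratinocytes, foreskin fibroblasts) were co-cultured, exposed to test chemical and sampled at 24 h. TGF-b1 levels were measured by ELISA and fitted bidirectionally relative to DMSO.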

Measured: outcome

Tumor necrosis factor (Homo sapiens), sequence (P01375 whole entry, looked up): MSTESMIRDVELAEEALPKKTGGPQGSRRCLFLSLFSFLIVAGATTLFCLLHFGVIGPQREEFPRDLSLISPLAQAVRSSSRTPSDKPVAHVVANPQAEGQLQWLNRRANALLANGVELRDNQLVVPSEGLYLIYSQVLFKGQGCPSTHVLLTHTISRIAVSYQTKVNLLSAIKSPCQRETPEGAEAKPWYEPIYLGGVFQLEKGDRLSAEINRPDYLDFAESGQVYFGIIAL

C=CC(=O)OCCCCCCCC(C)C
inactive: [1] | [2] | [3] | [4] | [5] | CD40, CD40 (gene 958) [6] | [7] | [8] | [9] | [10] | [11] | [12] | [13] | CD38, CD38 (gene 952) | CD40, CD40 (gene 958) [14] | CD69, CD69 (gene 969)

CC=C(C)C(C)=O
inactive: [1] | [2] | [3] | [4] | [5] | CD40, CD40 (gene 958) [6] | [7] | [8] | [15] | [9] | [10] | [11] | [12] | [13] | CD38, CD38 (gene 952) | CD40, CD40 (gene 958) [14] | CD69, CD69 (gene 969)

Cc1c(O)cccc1O
inactive: [1] | [2] | [3] | [4] | [5] | CD40, CD40 (gene 958) [6] | [7] | [8] | [16] | [9] | [10] | [11] | [12] | [13] | CD38, CD38 (gene 952) | CD40, CD40 (gene 958) [14] | CD69, CD69 (gene 969)

CC(C)CCCCCOC(=O)CS
inactive: [1] | [2] | [17] | [3] | [4] | CD40, CD40 (gene 958) [6] | [7] | [8] | [16] | [9] | [10] | [11] | [12] | [13] | CD38, CD38 (gene 952) | CD40, CD40 (gene 958) [14] | CD69, CD69 (gene 969)
